Sampled rows, rich in hits. Any-hit rate of the full collection: about 19%.
DT40 TDP1 CPT: qHTS for Inhibitors of human tyrosyl-DNA phosphodiesterase 1 (TDP1): qHTS in cells in presence of CPT; chicken DT40 Tdp1-/-;hTDP1 cells + 20 nM CPT, ATP luminescence, 48 h; Potency, µM (doses to about 46.2 µM), for inactives: at the top dose activity change, negative = growth inhibition, usual class: inhibitors; 12% of 420,000 active; also: potency is read from the fitted curve at half-maximal effect; % is scaled to controls: 0 for no effect and ±100 for the full control effect; nearly all actives have a fitted effect of over 55% in size
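Chicken DT40 Tdp1-/- cells complemented with human TDP1, 400 cells/well, exposed to compounds plus 20 nM camptothecin for at least 48 h at 37 C; viability read as ATP content by CellTiter-Glo luminescence.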
IL-1B inflam inh: qHTS for Inhibitors of Inflammasome Signaling: IL-1-beta AlphaLISA Primary Screen. THP-1 LPS/ATP IL-1B secretion, AlphaLISA, 16 h; hits give low values. activity change, % at 57.5 µM. 4.7% of 360,000 active; in the data active = activity change below about -50%; inconclusive = mostly about -30% to -49%; also: % is scaled to controls: 0 for no effect and ±100 for the full control effect
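THP-1 cells pretreated 1 hr with compounds (up to 57.5 uM final), then stimulated with LPS (250 ng/mL final) plus ATP (1.25 mM final); secreted IL-1B measured by AlphaLISA after 16 hr, decreased signal indicating inhibition.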
S-ASM inh: Inhibitors of Secretory Acid Sphingomyelinase (S-ASM): qHTS; 0.006% of 340,000 active; placental ASM, HMU-PC fluorogenic substrate, 60 min; AID 504937, 2011; Potency, µM (highest dose often 57.5 µM), for inactives: at the highest dose activity change, negative = inhibition, most hits filed as inhibitors; also: potency is read from the fitted curve at half-maximal effect
Target sequence (P17405 47-631 limits assumed): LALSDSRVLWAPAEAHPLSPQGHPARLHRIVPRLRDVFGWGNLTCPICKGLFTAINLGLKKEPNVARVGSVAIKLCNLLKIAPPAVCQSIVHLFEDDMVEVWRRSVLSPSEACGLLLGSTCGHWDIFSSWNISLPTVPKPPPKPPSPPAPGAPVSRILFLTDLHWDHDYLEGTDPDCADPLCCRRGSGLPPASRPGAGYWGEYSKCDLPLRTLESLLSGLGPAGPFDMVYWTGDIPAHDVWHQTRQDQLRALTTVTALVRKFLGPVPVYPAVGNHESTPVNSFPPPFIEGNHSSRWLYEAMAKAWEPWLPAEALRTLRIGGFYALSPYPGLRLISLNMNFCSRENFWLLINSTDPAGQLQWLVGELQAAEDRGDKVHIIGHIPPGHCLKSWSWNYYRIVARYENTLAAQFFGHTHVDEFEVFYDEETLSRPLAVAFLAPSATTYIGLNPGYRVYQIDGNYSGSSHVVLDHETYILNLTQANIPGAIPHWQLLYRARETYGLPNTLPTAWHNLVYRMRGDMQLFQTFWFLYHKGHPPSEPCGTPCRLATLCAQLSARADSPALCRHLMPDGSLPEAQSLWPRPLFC
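HMU-PC0 cleavage (9 uM final) by human placental ASM, 60 min at 37 °C following 10 min compound exposure at RT; stopped at pH 10, fluorescence Ex 386/Em 447 nm.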
HepG2 viability: qHTS for Inhibitors of TGF-b: Cytotox Counterscreen | HepG2 CAGA-GFP viability, ATP luminescence, 18 h | Potency, µM (titrated, usually from 46.1 µM), for the others: at the highest dose activity change, negative = cytotoxicity, most hits filed as cytotoxic | 0.76% of 410,000 active; also: potency is read from the fitted curve at half-maximal effect
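CellTiter-Glo luminescence gave cytotoxicity after 18 hours at 37 degrees C. The cells were HepG2 CAGA-GFP in 1% FBS DMEM, stimulated with 500 pg/mL TGF-beta after compound addition. %Activity was normalised to no-cell wells (complete cell-killing) and DMSO (no toxicity), and curves were fitted and classified.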
TDP1 cell noCPT: qHTS for Inhibitors of human tyrosyl-DNA phosphodiesterase 1 (TDP1): qHTS in cells in absence of CPT. DT40 Tdp1-/- hTDP1 cells, no CPT, ATP luminescence, 48 h. Potency, µM (top dose mostly 46.2 µM), for inactives: top-dose activity change, negative = growth inhibition, usual class: inhibitors. 15% of 420,000 active; also: potency is read from the fitted curve at half-maximal effect; % is scaled to controls: 0 for no effect and ±100 for the full control effect; nearly all actives have a fitted effect of over 55% in size
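No-CPT arm: Tdp1-/-;hTDP1 DT40 cells (400/well) plus compounds, incubated ≥48 hr at 37 °C. Readout CellTiter-Glo luminescence.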
TGFb SMAD3 inh: qHTS for Inhibitors of TGF-b; HepG2 CAGA-GFP TGF-b/SMAD3 reporter, GFP fluorescence, 18 h; TGF-beta stimulated, 500 pg/mL final; Potency, µM (highest dose often 46.1 µM), for inactives: top-dose activity, negative = inhibition, usual class: inhibitors; 1.2% of 410,000 active; also: potency is read from the fitted curve at half-maximal effect; % is scaled to controls: 0 for no effect and ±100 for the full control effect; nearly all actives have a fitted effect of over 65% in size
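HEPG2 CAGA-GFP, 1000 cells/well; 2 h settle, 37 C; cpd via pin tool; TGF-b 500 pg/mL final; 18 h, 37 C; GFP imaging ex488/em500-530; %Activity normalised to -TGF-b and +DMSO controls; CRC fit, curve class.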
Active calls of the source: *; ? = inconclusive; nt = not tested or not shown; ! = a repeat was not active. Unless noted, calls follow the shape of the dose curve; as a rule, active = well fitted curve in the direction sought with a large enough effect; inconclusive = small, poorly fitted or top-dose-only effect, or another doubt; inactive = no such curve, though single readings can be large; an effect the other way counts as inactive or inconclusive.

SMILES | DT40 TDP1 CPT | IL-1B inflam inh | S-ASM inh | HepG2 viability | TDP1 cell noCPT | TGFb SMAD3 inh
CC(=O)Nc1ccc(Oc2ccc([N+](=O)[O-])cc2Cl)cc1 | 10µM* | -73* | 5% | -21% | ? | ?
CNC(=O)C12CCC(C)(c3nc4cc(C)c(C)cc4nc31)C2(C)C (stereo not drawn) | -11% | 15 | 2% | -1% | ? | 7%
O=C1CCCCCCC(=O)[C@H](O)C[C@H](c2ccccc2)O1 | -4% | 0 | nt | nt | -20% | nt
COc1cc(CN(C(=O)COc2ccc(Cl)cc2)c2ccccn2)cc(OC)c1OC | 18µM* | nt | nt | -26% | 8.2µM* | -23%
CCn1cc2nc(SCC(=O)Nc3cccc(Cl)c3C)n(Cc3ccc(Cl)cc3)c(=O)c2n1 | ? | nt | nt | -14% | ? | 4%
O=C(NCc1ccccn1)C(=O)Nc1cc2c3c(c1)CC(=O)N3CCC2 | -5% | -1 | 2% | -13% | -13% | 0%
O=C1c2ccc(O)c(O)c2C(=O)c2c(O)ccc(O)c21 | 10µM* | nt | nt | nt | ? | nt
CC(=O)c1ccc(NC(=O)Nc2ccc(S(=O)(=O)N3CCCC3)cc2)cc1 | ? | -108* | -10% | -46% | 15µM* | -13%
O=C(Nc1ccccc1)N1CCC(=S)Nc2ccccc21 | 7% | 22 | 1% | 15% | -2% | 18%
Cc1nc(N)nc(N)c1-c1ccc([N+](=O)[O-])cc1 | ? | 10 | 2% | -37% | 1.5µM* | -4%
CC(NC(=O)CN1CCN(CC(=O)Nc2ccccc2Cl)CC1)c1ccc(Br)cc1 (stereo not drawn) | ? | -3 | 2% | -15% | ? | ?
O=C(Cn1c(=O)n(CCc2c[nH]c3ccccc23)c(=O)c2cccnc21)Nc1ccccc1F | 15µM* | -7 | -6% | -5% | 23µM* | -8%
CCOC(=O)C1CCCN(C(=O)c2ccc3c(=O)n(Cc4ccccc4OC)c(=S)[nH]c3c2)C1 (stereo not drawn) | ? | 24 | -2% | 2% | 18µM* | -21%
COc1cc2c(cc1OC)C(C)N(C(=O)[C@@H](NC(=O)c1ccccc1)C(C)C)CC2 (stereo partly drawn) | ? | -52* | -3% | -3% | 29µM* | -1%
c1ccc(-n2ncc3c(NC4CCCC4)ncnc32)cc1 | ? | nt | nt | -15% | ? | 11%
CCc1cc2cc(C)ccc2nc1SCC(=O)N1CC(=O)Nc2ccccc21 | ? | -74* | -8% | 0% | ? | -28%
CC(C)COCC(CN(Cc1ccccc1)c1ccccc1)N1CCCC1 (stereo not drawn) | 10µM*! | -83* | -5% | -46% | 26µM* | -17%
Cc1csc2ncnc(N3CCN(C(=O)Nc4ccc(OC(F)(F)F)cc4)CC3)c12 | 10µM* | -71* | -27% | -46% | 5.8µM* | ?
CCn1c(=O)c(C(=O)NNC(=O)c2ccc(Cl)cc2Cl)c(O)c2ccccc21 | ? | 13 | 0% | 4% | ? | 1%
CCOC(=O)N1CCC(N2C(=O)c3ccccc3C2Nc2ccccc2C)CC1 (stereo not drawn) | ? | 1 | 0% | -13% | ? | -12%
COc1ccc(C2CC(=O)c3c(O)cc(O)cc3O2)c(CC=C(C)C)c1OC (stereo not drawn) | 23µM* | 10 | -11% | -80% | ? | ?
COc1ccc(Cl)cc1C(=O)C1CCCN(Cc2cnc(N3CCOCC3)s2)C1 (stereo not drawn) | ? | 1 | 2% | -2% | 29µM* | -9%
CCCCCC(=O)Nc1cccc(-c2nc3ncccc3o2)c1 | 2% | -99* | -3% | -18% | -18% | -27%
O=c1ccn([C@@H]2O[C@H](CNCc3cccn3-c3ccncc3)[C@@H](O)[C@H]2O)c(=O)[nH]1 | ? | 0 | nt | -25% | -20% | -12%
CC(C)c1ccc(NC(=O)Nc2nc(C(N)c3ccccc3)cs2)cc1 (stereo not drawn) | ? | -94* | nt | 11µM* | 23µM* | 11µM*
SMILES | DT40 TDP1 CPT | IL-1B inflam inh | S-ASM inh | HepG2 viability | TDP1 cell noCPT | TGFb SMAD3 inh
CC(C)(C)n1ncc2c(=O)n(Cc3cccc(OC(F)F)c3)cnc21 | nt | nt | nt | -37% | nt | -26%
CN1/C(=C\C(=O)c2cccs2)Sc2ccccc21 | ? | -14 | 282% | -32% | 10µM* | 2%
CC1(C(=O)Nc2cccc(NS(C)(=O)=O)c2)CCN1Cc1ccccc1OC(F)F (stereo not drawn) | 23µM* | -22 | nt | -31% | 16µM* | -2%
CC1CN(C(=O)c2ccc(S(=O)(=O)Nc3ccccc3F)cc2)CC(C)O1 (stereo not drawn) | 6% | -2 | 7% | 10% | -5% | 17%
Fc1ccc(Nc2nc(N3CCOCC3)nc(N3CCOCC3)n2)cc1Cl | ? | -27 | -1% | -18% | -21% | -2%
CCOC(=O)Cc1csc(NC(=O)CCN2C(=O)c3cccc([N+](=O)[O-])c3C2=O)n1 | 3% | 11 | -1% | 0% | -2% | 4%
Cc1ccc(C(=O)NCC(c2cccs2)S(=O)(=O)c2cccs2)cc1 (stereo not drawn) | 21µM* | nt | nt | -24% | 9.2µM* | ?
COc1ccc(C(OC(=O)c2ccco2)C(=O)NC2CCCC2)cc1 (stereo not drawn) | 2% | 11 | -2% | 0% | 2% | 0%
Oc1ccc(/C=N/Nc2ccnc3cc(Cl)ccc23)c(O)c1 | ? | ? | 13% | 5% | ? | -11%
O=C1Nc2ccc3sc4ccccc4c3c2C1=O | ? | -12 | -12% | 9% | ? | 5%
CN(Cc1ccccc1)C(=O)Cn1nnc(-c2ccccc2)c1COc1ccc2ccccc2c1 | 23µM* | -7 | nt | -36% | 18µM* | -15%
Cc1nc2ccc(NS(=O)(=O)c3ccccc3Cl)cc2s1 | ? | 17 | 1% | -14% | ? | -21%
COC(=O)c1cc(COC(=O)c2nc3nc(C)cc(C)n3n2)oc1C | ? | 7 | -1% | -16% | -15% | -6%
Cc1ccc(C(=O)Nc2ccc3oc(-c4ccncc4)nc3c2)c(Cl)c1 | -30% | nt | nt | -8% | ? | -10%
CCOc1ccc(S(=O)(=O)N(CC(=O)NCCc2ccc(OC)cc2)c2ccccc2)cc1 | -5% | nt | nt | -14% | 3% | 6%
COc1cc2oc3ccccc3c2cc1N(CC(=O)N(C)C)S(=O)(=O)c1ccccc1 | -61% | 10 | -13% | -3% | ? | -16%

Screens (PubChem)
